Data: PubChem BioAssay (NCI)
Where “and” joins values, the source holds several entries; their conditions need not be identical. Equal entries are not always repeated. The panel holds about 79,000 compounds, 15% with a hit somewhere; the sample as a whole holds those more often. A number with no mark means an inactive call. Calls of active or inactive are those of the source. Cut-off read from the data, not from the text of the source: active = growth inhibition above about 70%; inactive = the rest.

Columns and labels:
[1] = NCI Yeast Anticancer Drug Screen. Data for the sgs1 strain (AID 173);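 note: 0% = growth of vehicle-only control cultures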; settings: S. cerevisiae sgs1 mutant, active compounds read high
How it was run: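 Read-out: yeast growth inhibition relative to vehicle controls, following compound exposure of a strain with a defined DNA repair/cell cycle alteration.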

[2] = NCI Yeast Anticancer Drug Screen. Data for the mlh1 rad18 strain (AID 175); settings: S. cerevisiae mlh1 rad18 strain growth inhibition, active compounds read high
How it was run: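 Yeast w/ defined DNA-repair lesions; compound exposure; growth vs vehicle controls → % inhibition.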

[3] = NCI Yeast Anticancer Drug Screen. Data for the rad18 strain (AID 177); settings: S. cerevisiae rad18 mutant growth inhibition, active compounds read high
How it was run: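 Readout: growth inhibition vs vehicle controls. Cells: genetically altered yeast strain, DNA repair defect.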

[4] = NCI Yeast Anticancer Drug Screen. Data for the rad52 strain (AID 147);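 note: 0% = growth of vehicle-treated control cultures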; settings: S. cerevisiae rad52 mutant growth inhibition, active compounds read high
How it was run: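 Read-out: growth inhibition versus vehicle-treated controls. Cells were a DNA repair-deficient yeast strain treated with compounds.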

[5] = NCI Yeast Anticancer Drug Screen. Data for the wt1 strain (AID 149);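 note: 0% = growth of vehicle-treated wt1 cultures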; settings: S. cerevisiae wt1 strain (SPY 50644) growth inhibition, active compounds read high
How it was run: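 Readout: yeast growth inhibition, normalised to vehicle controls, in the wt1 strain exposed to test compounds.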

[6] = NCI Yeast Anticancer Drug Screen. Data for the rad50EPP+ strain (AID 151);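 note: 0% = growth of vehicle-treated control cultures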; settings: S. cerevisiae rad50 mutant strain, active compounds read high
How it was run: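 Growth inhibition read against vehicle controls in rad50EPP+ yeast, a strain altered in DNA damage repair, after compound exposure.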

[7] = NCI Yeast Anticancer Drug Screen. Data for the mgt1 strain (AID 153); settings: S. cerevisiae mgt1 mutant growth inhibition, active compounds read high
How it was run: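 mgt1 yeast grown with test compound; read-out is growth inhibition versus vehicle-treated cultures.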

[8] = NCI Yeast Anticancer Drug Screen. Data for the rad50 strain (AID 155);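 note: 0% = growth of vehicle-only cultures of the same strain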; settings: S. cerevisiae rad50 strain growth inhibition, active compounds read high
How it was run: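 Compounds were tested on a yeast strain with an engineered DNA damage repair alteration; the reported value is growth inhibition normalised to vehicle treatment.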

[9] = NCI Yeast Anticancer Drug Screen. Data for the mec2-1 strain (AID 157); settings: S. cerevisiae mec2-1 strain, active compounds read high
How it was run: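 Yeast mec2-1 mutant treated with compound. Readout: growth inhibition vs vehicle controls.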

[10] = NCI Yeast Anticancer Drug Screen. Data for the rad14 strain (AID 159);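 note: 0% = growth of vehicle-treated control cultures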; settings: S. cerevisiae rad14 strain growth inhibition, active compounds read high
How it was run: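 Compound-treated yeast with a defined DNA-repair lesion; growth inhibition normalised to vehicle-treated cultures.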

[11] = NCI Yeast Anticancer Drug Screen. Data for the sgs1 mgt1 strain (AID 161);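 note: 0% = growth of cultures given vehicle only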; settings: S. cerevisiae sgs1 mgt1 strain, active compounds read high
How it was run: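 Genetically altered yeast, compound exposure, growth inhibition relative to vehicle.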

[12] = NCI Yeast Anticancer Drug Screen. Data for the cln2 rad14 strain (AID 165);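 note: 0% = growth equal to vehicle treated cultures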; settings: S. cerevisiae cln2 rad14 strain, active compounds read high
How it was run: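 cln2 rad14 yeast strain; compound exposure; growth inhibition read vs vehicle controls.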

[13] = NCI Yeast Anticancer Drug Screen. Data for the bub3 strain (AID 167); settings: S. cerevisiae bub3 mutant strain, active compounds read high
How it was run: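 Growth of a checkpoint-deficient yeast mutant is measured after compound exposure. Values represent inhibition relative to vehicle.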

[14] = NCI Yeast Anticancer Drug Screen. Data for the wt2 strain (AID 169);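 note: 0% = growth of vehicle-treated yeast cultures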; settings: S. cerevisiae wt2 strain growth inhibition, active compounds read high
How it was run: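 Read-out: growth inhibition versus vehicle-treated control cultures after compound exposure of the yeast strain.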

[15] = NCI Yeast Anticancer Drug Screen. Data for the mlh1 strain (AID 171);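 note: 0% = growth of vehicle-treated control cultures of the same strain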; settings: S. cerevisiae mlh1 strain growth inhibition, active compounds read high
How it was run: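 Read-out: growth inhibition versus vehicle controls. Strain: engineered yeast with a defined DNA repair or cell cycle defect, compound-treated.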

[16] = at 5.0 µM (retest, dose inferred, filed as 0.5)
[17] = at 50.0 µM (retest, dose inferred, filed as 5.0)

O=C(C[n+]1ccc2ccccc2c1)c1ccc2ccccc2c1
growth inhibition ([1]; at 1.2 µM): -30%
growth inhibition ([1]; at 3.7 µM): -34%
growth inhibition ([1]; at 11.0 µM): -34%
growth inhibition ([1]; at 33.0 µM): -26%
growth inhibition ([1]; at 100.0 µM): 97% (active)
growth inhibition [2, 16]: 68%
growth inhibition [2, 17]: 100% (active)
growth inhibition ([2]; at 50.0 µM): -11.2% and 69.5%
growth inhibition ([3]; at 1.2 µM): -21%
growth inhibition ([3]; at 3.7 µM): -24%
growth inhibition ([3]; at 11.0 µM): -15%
growth inhibition ([3]; at 33.0 µM): -3%
growth inhibition ([3]; at 100.0 µM): 99% (active)

O=C(c1ccc([N+](=O)[O-])cc1)C1N=NCC1c1ccccc1 (stereo unspecified)
growth inhibition ([4]; at 1.2 µM): 2%
growth inhibition ([4]; at 3.7 µM): 5%
growth inhibition ([4]; at 11.0 µM): 6%
growth inhibition ([4]; at 33.0 µM): 7%
growth inhibition ([4]; at 100.0 µM): 45%
growth inhibition ([5]; at 1.2 µM): 2%
growth inhibition ([5]; at 3.7 µM): 1%
growth inhibition ([5]; at 11.0 µM): 4%
growth inhibition ([5]; at 33.0 µM): 1%
growth inhibition ([5]; at 100.0 µM): 9%
growth inhibition ([6]; at 1.2 µM): -2%
growth inhibition ([6]; at 3.7 µM): -3%
growth inhibition ([6]; at 11.0 µM): -2%
growth inhibition ([6]; at 33.0 µM): 9%
growth inhibition ([6]; at 100.0 µM): 37%
growth inhibition ([7]; at 1.2 µM): -4%
growth inhibition ([7]; at 3.7 µM): -2%
growth inhibition ([7]; at 11.0 µM): 0%
growth inhibition ([7]; at 33.0 µM): 19%
growth inhibition ([7]; at 100.0 µM): 62%
growth inhibition ([8]; at 1.2 µM): 4%
growth inhibition ([8]; at 3.7 µM): 4%
growth inhibition [8, 16]: 13%
growth inhibition ([8]; at 11.0 µM): 5%
growth inhibition ([8]; at 33.0 µM): 7%
growth inhibition [8, 17]: 11%
growth inhibition ([8]; at 50.0 µM): 31%
growth inhibition ([8]; at 100.0 µM): 34%
growth inhibition ([9]; at 1.2 µM): -2%
growth inhibition ([9]; at 3.7 µM): 1%
growth inhibition [9, 16]: 0%
growth inhibition ([9]; at 11.0 µM): 1%
growth inhibition ([9]; at 33.0 µM): 1%
growth inhibition [9, 17]: 22%
growth inhibition ([9]; at 50.0 µM): 20.8%
growth inhibition ([9]; at 100.0 µM): 45%
growth inhibition ([10]; at 1.2 µM): 1%
growth inhibition ([10]; at 3.7 µM): 2%
growth inhibition ([10]; at 11.0 µM): 6%
growth inhibition ([10]; at 33.0 µM): 13%
growth inhibition ([10]; at 100.0 µM): 51%
growth inhibition [11, 16]: 3%
growth inhibition [11, 17]: 27%
growth inhibition ([11]; at 50.0 µM): 59%
growth inhibition [12, 16]: 5%
growth inhibition [12, 17]: 27%
growth inhibition ([12]; at 50.0 µM): 55.6%
growth inhibition ([13]; at 1.2 µM): 0%
growth inhibition ([13]; at 3.7 µM): -3%
growth inhibition [13, 16]: -3%
growth inhibition ([13]; at 11.0 µM): 2%
growth inhibition ([13]; at 33.0 µM): 11%
growth inhibition [13, 17]: 30%
growth inhibition ([13]; at 50.0 µM): 71.8% (active)
growth inhibition ([13]; at 100.0 µM): 75% (active)
growth inhibition ([14]; at 1.2 µM): 0%
growth inhibition ([14]; at 3.7 µM): -1%
growth inhibition ([14]; at 11.0 µM): 1%
growth inhibition ([14]; at 33.0 µM): 4%
growth inhibition ([14]; at 100.0 µM): 64%
growth inhibition ([15]; at 1.2 µM): -1%
growth inhibition ([15]; at 3.7 µM): 0%
growth inhibition ([15]; at 11.0 µM): 3%
growth inhibition ([15]; at 33.0 µM): 5%
growth inhibition ([15]; at 100.0 µM): 64%
growth inhibition ([1]; at 1.2 µM): 0%
growth inhibition ([1]; at 3.7 µM): 1%
growth inhibition ([1]; at 11.0 µM): 3%
growth inhibition ([1]; at 33.0 µM): 13%
growth inhibition ([1]; at 100.0 µM): 78% (active)
growth inhibition [2, 16]: -3%
growth inhibition [2, 17]: 35%
growth inhibition ([2]; at 50.0 µM): 42%
growth inhibition ([3]; at 1.2 µM): 2%
growth inhibition ([3]; at 3.7 µM): 0%
growth inhibition ([3]; at 11.0 µM): 7%
growth inhibition ([3]; at 33.0 µM): 1%
growth inhibition ([3]; at 100.0 µM): 40%
